PubChem BioAssay AID2253 (Southern Research Specialized Biocontainment Screening …, 2010)
Screen size: about 2,200 compounds; about 1,300 (59%) were called active. So high a share suggests a set chosen from earlier hits. A selection follows. Results with a measured potency or affinity are listed apart. Unmarked numbers belong to inactive results. No rule for the calls is given here.

Test: human monocytic cell viability reduction – S. typhimurium screen hits, cytotoxicity control for Salmonella PhoP regulon inhibitors, dose response (AID 2253)
Conditions: THP-1 viability, CellTiter-Glo luminescence, 72 h; series mostly up to 50 µM; viability: at the top concentration

Compound	viability
C=CCSc1nnc(-c2ccc(Cl)cc2Cl)o1	80.3%
COc1c(N2CCNC(C)C2)c(F)cc2c(=O)c(C(=O)O)cn(C3CC3)c12 (stereo unspecified)	93.2%
COc1c(N2CCN(C(=S)NC3CC4CCC3C4)C(C)C2)c(F)cc2c(=O)c(C(=O)O)cn(C3CC3)c12 (stereo unspecified)	102%
COc1c(N2CCN(C(=S)Nc3ccc(F)cc3)C(C)C2)c(F)cc2c(=O)c(C(=O)O)cn(C3CC3)c12 (stereo unspecified)	98.2%
CNC(=S)N1CCN(c2c(F)cc3c(=O)c(C(=O)O)cn(C4CC4)c3c2OC)CC1C (stereo unspecified)	91.2%
CC(=O)Nc1c(C#N)c(C(C)(C)C)cn1C	94.6%
COc1ccc(N(CC(=O)Nc2ccccc2SC)S(C)(=O)=O)cc1OC	88.8%
COc1ccc(S(=O)(=O)N2Cc3ccccc3CC2C(=O)N2CCOCC2)cc1OC (stereo unspecified)	87.6%
CCN1C(=O)/C(=C/N2CC(C)CC(C)C2)SC1=S (stereo unspecified)	91.9%
Cc1ccc(NC2CC(=O)N(Cc3ccccc3)C2=O)cc1 (stereo unspecified)	83.9% [at 25 µM]
CCc1ccc(NC(=O)c2noc3c2CCc2ccccc2-3)cc1	103%
Cc1ccc(N2C(=O)CC(n3ccnc3)C2=O)cc1C (stereo unspecified)	96.2%
COc1ccc2cc(C)c3nnc(SCC(=O)Nc4nc(-c5ccccc5)cs4)n3c2c1	98.8%
CN(C)CC(=O)Nc1nc(-c2ccccc2)cs1	83.1%
CS(=O)(=O)c1ccc([C@@H](O)[C@@H](CO)NC(=O)C(Cl)Cl)cc1	81.8%
CCOCc1nnc(NC(=O)COC)s1	95.1%
CC(NC(=O)CSc1nc2c(cc1C#N)CN(C)CC2)c1ccccc1 (stereo unspecified)	88.5%
COc1cccc(C=NCCNC(=O)c2nonc2N)c1O	85.4%
O=C1CCc2cc(S(=O)(=O)N3CCN(c4cccc(Cl)c4)CC3)ccc2N1	99.2%

Compound	viability
CCN(CC)c1ccc(/C=C(\C#N)C(=O)NCc2ccco2)cc1	96.3%
CCOC(=O)C1CCCN(S(=O)(=O)c2ccc(Br)c(OC)c2)C1 (stereo unspecified)	96.5%
CCn1cc(C(=O)O)c(=O)c2cc(F)c(N3CCN(C(=S)Nc4ccc(OC)cc4)CC3)cc21	85.5%
C/C(Nc1ccc(F)cc1)=C(/C#N)C(N)=O	103%
Cc1cc(-c2c(C)n([O-])c(C)c(C)[n+]2=O)ccc1F	92.8%
CCC(Sc1ncccc1C(=O)OC(C)C)C(=O)N1CCOCC1 (stereo unspecified)	96.5%
Cc1cc(NC(=O)c2cnn3cccnc23)no1	93.6%
CCn1cc(C(=O)NCCCO)c(=O)c2cc(F)c(N3CCN(C)CC3)cc21	97.5%
O=c1[nH]c(CSc2nnc(NCCCN3CCOCC3)s2)nc2cc(Cl)ccc12	81.3%
C=CC#CC[N+]1(CC#Cc2ccccc2)CCOCC1	91.7%
CN1CCCC(OC(=O)c2ccc(Cl)cc2)C1 (stereo unspecified)	101%
O=C(O)/C=C/C(=O)Nc1cccc(C(F)(F)F)c1	91.1%
FC(F)(F)c1cccc(NC(=S)NCCN2CCOCC2)c1	89%
c1ccc(-c2nnc(SCCC3OCCCO3)o2)cc1	88.8%
Cc1cc(-c2csc(NC(=O)c3ccc(C#N)cc3)n2)c(C)n1Cc1ccco1	90.3%
Cc1ccc(CNC(=O)C2CCCN(S(=O)(=O)c3c(C)noc3C)C2)cc1 (stereo unspecified)	92.4%
Cc1cccc(-n2c(N)cc(=O)[nH]c2=S)c1C	85.5%
Cc1cc(C)c(NC(=O)c2cn3c4c(c(N5CCN(C)CC5)c(F)cc4c2=O)OCC3C)c(C)c1 (stereo unspecified)	95.3%
Cc1ccc(N2C(=O)CC(Nc3ccccc3)C2=O)cc1 (stereo unspecified)	105%

Compound	viability
CC1(C)CC(=O)C(C(=O)/C=C/NCCc2ccccc2)C(=O)C1	99.1%
COc1cc(C2C(C(=O)c3ccc(C)o3)=C(O)C(=O)N2CCc2ccccc2)ccc1O (stereo unspecified)	82.5%
c1ccc(COc2cccc(CN3CCN(c4ccccn4)CC3)c2)cc1	80.1%
O=c1[nH]c(CN2CCCCC2)nc2ccccc12	97.8%
CCCC(=O)c1c[nH]c(C(=O)NCCCN2CCOCC2)c1	102%
CCOc1ccc(S(=O)(=O)NNC(=S)Nc2ccc(Br)cc2)cc1	95.5%
O=C(CSc1nc2ccccc2o1)Nc1ccc(N2CCOCC2)cc1	96.8%
O=C(CSc1nc2ccccc2o1)Nc1ccc(N2CCOCC2)c(Cl)c1	80.9%
CCCCC(=O)NCCNC(=O)c1cc(OCC(F)(F)F)ccc1OCC(F)(F)F	100%
COc1ccc(-c2ccc(-c3noc(-c4cccs4)n3)c(OC)n2)cc1	106%
Cc1noc(C)c1CSc1nc2ccccc2nc1NS(=O)(=O)c1ccc(Cl)cc1	112%
Fc1cccc(NCc2cn3ccccc3n2)c1	94.1%
COc1ccc(CN2C(=O)Cc3c2nc(N)c2c(N)nc(N4CCCCC4)c(C#N)c32)cc1	84.8%
CCCCNC(=O)c1cn(CC)c2cc(N3CCN(C)CC3)c(F)cc2c1=O	113%
CCn1cc(C(=O)O)c(=O)c2cc(F)c(N3CCN(C(=S)NC(=O)c4ccccc4F)CC3)cc21	94.8%
CCn1cc(C(=O)O)c(=O)c2cc(F)c(N3CCN(C(=S)NC(=O)c4ccccc4)CC3)cc21	99.5%
CCCNC(=O)c1cn(CC)c2cc(N3CCN(C)CC3)c(F)cc2c1=O	92.9%
N#C/C=C(/N)c1ccc(Br)cc1	89.6%
